Laboratory results from PubChem BioAssay AID1159580 (chemical genetic matrix, 2015).
About 2,000 (36%) of roughly 5,500 compounds were called active. Another 18% or so got no clear call; they are omitted. Rule as the data show it: active = normalized growth mostly below about 0.91 (no sharp cut-off); inconclusive = no clear call, values can overlap the other calls; inactive = mostly above about 0.92. This is one part of the list.

Experiment: chemical genetic growth profiling, strain panel (AID 1159580);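 also: tested at 20 µM; growth read once vehicle control cultures reached saturation at 30 °C; 1 = growth at the plate median or of vehicle wells; lower values mean less growth of the strain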
Settings: growth OD

Measured: normalized growth

O=c1cc(-c2ccc(O)cc2)oc2cc(O[C@@H]3O[C@H](CO)[C@@H](O)[C@H](O)[C@H]3O[C@@H]3OC[C@](O)(CO)[C@H]3O)cc(O)c12
inactive: S. cerevisiae deletion strains, locus YJR075W, strain HOC1, active compounds read low 1.04 | S. cerevisiae deletion strains, locus YKL009W, strain mrt4, active compounds read low 0.986 | S. cerevisiae deletion strains, locus YKL068W, active compounds read low 0.991 | S. cerevisiae deletion strains, locus YKL085W, strain MDH1 (second series), active compounds read low 0.999 | S. cerevisiae deletion strains, locus YKL085W, strain MDH1, active compounds read low 0.999 | S. cerevisiae deletion strains, locus YKL160W, strain elf1, active compounds read low 1.01 | S. cerevisiae deletion strains, locus YKL190W, strain CNB1, active compounds read low 0.994 | S. cerevisiae deletion strains, locus YKR001C, strain vps1, active compounds read low 0.987 | S. cerevisiae deletion strains, locus YKR026C, strain gcn3, active compounds read low 0.991 | S. cerevisiae deletion strains, locus YKR091W, strain srl3, active compounds read low 1.01 | S. cerevisiae deletion strains, locus YLL001W, strain dnm1, active compounds read low 0.993 | S. cerevisiae deletion strains, locus YLL026W, active compounds read low 0.995 | S. cerevisiae deletion strains, locus YLL041C, strain sdh2, active compounds read low 1 | S. cerevisiae deletion strains, locus YLR027C, strain aat2, active compounds read low 1.01 | S. cerevisiae deletion strains, locus YLR039C, strain RIC1, active compounds read low 1.11 | S. cerevisiae deletion strains, locus YLR058C, strain SHM2, active compounds read low 1.02 | S. cerevisiae deletion strains, locus YLR102C, strain apc9, active compounds read low 0.989 | S. cerevisiae deletion strains, locus YLR113W, strain HOG1, active compounds read low 1.03 | S. cerevisiae deletion strains, locus YLR221C, strain rsa3, active compounds read low 1.01 | S. cerevisiae deletion strains, locus YLR258W, strain gsy2, active compounds read low 0.997 | S. cerevisiae deletion strains, locus YLR262C, strain YPT6 (second series), active compounds read low 0.999 | S. cerevisiae deletion strains, locus YLR262C, strain YPT6, active compounds read low 1.16 | S. cerevisiae deletion strains, locus YLR268W, strain sec22, active compounds read low 0.983 | S. cerevisiae deletion strains, locus YLR320W, strain mms22, active compounds read low 1.02 | S. cerevisiae deletion strains, locus YLR330W, strain CHS5, active compounds read low 1.04 | S. cerevisiae deletion strains, locus YLR342W, strain FKS1 (second series), active compounds read low 0.994 | S. cerevisiae deletion strains, locus YLR342W, strain FKS1, active compounds read low 1.01 | S. cerevisiae deletion strains, locus YLR357W, strain rsc2, active compounds read low 0.979 | S. cerevisiae deletion strains, locus YLR370C, strain arc18, active compounds read low 1 | S. cerevisiae deletion strains, locus YLR371W, strain rom2, active compounds read low 0.985 | S. cerevisiae deletion strains, locus YLR384C, strain iki3, active compounds read low 0.999 | S. cerevisiae deletion strains, locus YLR418C, strain cdc73, active compounds read low 1.06 | S. cerevisiae deletion strains, locus YML016C, strain PPZ1, active compounds read low 1.01 | S. cerevisiae deletion strains, locus YML032C, strain rad52, active compounds read low 1 | S. cerevisiae deletion strains, locus YML120C, strain ndi1, active compounds read low 1.02 | S. cerevisiae deletion strains, locus YML124C, strain tub3, active compounds read low 0.991 | S. cerevisiae deletion strains, locus YMR058W, strain fet3, active compounds read low 1.01 | S. cerevisiae deletion strains, locus YMR078C, strain ctf18, active compounds read low 0.963 | S. cerevisiae deletion strains, locus YMR125W, strain sto1, active compounds read low 0.992 | S. cerevisiae deletion strains, locus YMR129W, active compounds read low 1.01 | S. cerevisiae deletion strains, locus YMR205C, strain PFK2, active compounds read low 1.01 | S. cerevisiae deletion strains, locus YMR223W, strain ubp8, active compounds read low 1.02 | S. cerevisiae deletion strains, locus YMR231W, strain pep5, active compounds read low 0.997 | S. cerevisiae deletion strains, locus YMR263W, strain SAP30, active compounds read low 1.02 | S. cerevisiae deletion strains, locus YMR307W, strain GAS1, active compounds read low 1.04 | S. cerevisiae deletion strains, locus YNL067W, strain RPL9B, active compounds read low 1.02 | S. cerevisiae deletion strains, locus YNL071W, strain lat1, active compounds read low 1.02 | S. cerevisiae deletion strains, locus YNL153C, strain GIM3, active compounds read low 1 | S. cerevisiae deletion strains, locus YNL183C, strain NPR1, active compounds read low 0.979 | S. cerevisiae deletion strains, locus YNL209W, strain ssb2, active compounds read low 1.01 | S. cerevisiae deletion strains, locus YNL233W, strain BNI4, active compounds read low 1.02 | S. cerevisiae deletion strains, locus YNL248C, strain rpa49, active compounds read low 1 | S. cerevisiae deletion strains, locus YNL250W, strain rad50, active compounds read low 1 | S. cerevisiae deletion strains, locus YNL271C, strain bni1, active compounds read low 1.01 | S. cerevisiae deletion strains, locus YNL298W, strain CLA4, active compounds read low 0.994 | S. cerevisiae deletion strains, locus YNL307C, strain MCK1, active compounds read low 0.977 | S. cerevisiae deletion strains, locus YNL322C, strain KRE1 (second series), active compounds read low 0.994 | S. cerevisiae deletion strains, locus YNL322C, strain KRE1, active compounds read low 1.01 | S. cerevisiae deletion strains, locus YNR049C, strain mso1, active compounds read low 0.998 | S. cerevisiae deletion strains, locus YNR052C, strain pop2, active compounds read low 1 | S. cerevisiae deletion strains, locus YOL012C, strain htz1 0.956 | S. cerevisiae deletion strains, locus YOL147C, strain pex11, active compounds read low 0.996 | S. cerevisiae deletion strains, locus YOR001W, strain rrp6, active compounds read low 1.01 | S. cerevisiae deletion strains, locus YOR061W, strain CKA2, active compounds read low 1.02 | S. cerevisiae deletion strains, locus YOR069W, strain VPS5, active compounds read low 1 | S. cerevisiae deletion strains, locus YOR070C, strain gyp1, active compounds read low 1 | S. cerevisiae deletion strains, locus YOR080W, strain dia2, active compounds read low 1 | S. cerevisiae deletion strains, locus YOR083W, strain WHI5, active compounds read low 1.02 | S. cerevisiae deletion strains, locus YOR106W, strain vam3, active compounds read low 1.02 | S. cerevisiae deletion strains, locus YOR136W, strain idh2, active compounds read low 0.974 | S. cerevisiae deletion strains, locus YOR144C, strain elg1, active compounds read low 0.989 | S. cerevisiae deletion strains, locus YOR184W, strain ser1, active compounds read low 1.04 | S. cerevisiae deletion strains, locus YOR231W, strain MKK1, active compounds read low 1.07 | S. cerevisiae deletion strains, locus YOR265W, strain rbl2, active compounds read low 1.01 | S. cerevisiae deletion strains, locus YOR270C, strain vph1, active compounds read low 1.02 | S. cerevisiae deletion strains, locus YOR290C, strain snf2, active compounds read low 0.998 | S. cerevisiae deletion strains, locus YOR316C, strain cot1, active compounds read low 0.992 | S. cerevisiae deletion strains, locus YPL051W, strain arl3, active compounds read low 1 | S. cerevisiae deletion strains, locus YPL055C, strain LGE1, active compounds read low 1.04 | S. cerevisiae deletion strains, locus YPL078C, strain atp4, active compounds read low 0.999 | S. cerevisiae deletion strains, locus YPL106C, strain sse1, active compounds read low 0.997 | S. cerevisiae deletion strains, locus YPL240C, strain hsp82, active compounds read low 1 | S. cerevisiae deletion strains, locus YPL241C, strain CIN2, active compounds read low 1.01 | S. cerevisiae deletion strains, locus YPL256C, strain CLN2, active compounds read low 0.995 | S. cerevisiae deletion strains, locus YPR119W, strain clb2, active compounds read low 0.984 | S. cerevisiae deletion strains, locus YPR141C, strain kar3, active compounds read low 0.999 | S. cerevisiae deletion strains, locus YPR163C, strain tif3, active compounds read low 0.979 | S. cerevisiae deletion strains, locus YPR167C, strain met16, active compounds read low 0.981 | S. cerevisiae deletion strains, strain wtn01, active compounds read low 0.99 | S. cerevisiae strains, strain wild type, active compounds read low 1.01
